# The list is not random: actives were taken first. Their share in the collection is about 4.8%.
# DAX1 inh-1 – blocks DAX1 repression of SF-1 activated StAR promoter; HEK293T StAR-luciferase reporter, SF-1/DAX-1 repression relief; inhibition, % at 6.8 µM; 370,000 tested, 1.1% active; AID 652010;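 active = inhibition above the mean over all tested compounds plus 3 SD, cut at about 3.6% in these data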;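 note: 0% = DAX-1 cells with DMSO and 100% = cells lacking DAX-1 with DMSO; higher inhibition means more luminescence from relief of DAX-1 repression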
# hcDAF-12 act – activators of H. contortus DAF-12 nuclear receptor | HEK293 hcDAF-12 lit1-tk-luc reporter, luminescence; 0% DMSO, 100% Δ7-dafachronic acid | activation, % at 6.8 µM | 370,000 tested, 1.4% active | AID 652067;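 active = activation above the mean of all tested compounds plus 3 SD, cut at about 5.5% in these data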;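 note: 100% = response to 3 µM Δ7-dafachronic acid high control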
# DAX1 inh-2 – NR0B1 (DAX1) inhibition; HEK293 Gal4-DAX1 luciferase reporter, luminescence; P51843; AID 504766; 340,000 tested, 0.99% active; inhibition, % at 6.75 µM;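 active = inhibition above the mean over all tested compounds plus 3 SD, cut at about 4.2% in these data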;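 note: 0% = DAX1-transfected cells with DMSO and 100% = empty-vector control cells with DMSO; inhibition shows as a rise in luminescence from relieved DAX1 repression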
# Target sequence (P51843 207-470 limits assumed): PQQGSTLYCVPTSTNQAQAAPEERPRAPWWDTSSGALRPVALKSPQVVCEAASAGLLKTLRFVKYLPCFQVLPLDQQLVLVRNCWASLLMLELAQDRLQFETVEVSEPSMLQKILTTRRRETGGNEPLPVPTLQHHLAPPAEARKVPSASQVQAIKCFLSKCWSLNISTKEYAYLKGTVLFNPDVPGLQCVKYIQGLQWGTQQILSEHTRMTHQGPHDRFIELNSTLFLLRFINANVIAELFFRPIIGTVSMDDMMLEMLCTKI
# hgDAF12 agonist – hgDAF-12 agonism, primary luciferase screen | HEK293 GAL4-hgDAF12 UAS-luciferase reporter, agonist luminescence; normalized to butyrate control | activation, % at 6.8 µM | 370,000 tested, 1.8% active;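 active = activation above a cutoff set at the mean of all screened compounds plus 3 SD, cut at about 10% in these data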;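 note: 0% = DMSO wells and 100% = sodium butyrate wells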
# ssDAF12 agonist – S. stercoralis DAF-12 activation, primary screen; HEK293 ssDAF-12/GRIP1 lit1-tk-luc reporter, luminescence; % of 3 µM dafachronic acid response; activation, % at 6.8 µM; 370,000 tested, 1% active; AID 652126;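 active = activation above the mean over all tested compounds plus 3 SD, cut at about 0.9% in these data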;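 note: 0% = DMSO-only wells and 100% = 3 µM delta7-dafachronic acid wells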
# SMARCA2 activ – increases SMARCA2 function in MMTV reporter cells. MG213 cells, MMTV-luciferase reporter, dexamethasone, overnight. activation, % at 9.1 µM. 370,000 tested, 1% active. AID 652017; in the data active = activation above about 7.8%;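 note: 0% = vehicle wells and 100% = reference activator wells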
# The depositor's hits bear a star; x = no result given.
SMILES,DAX1 inh-1,hcDAF-12 act,DAX1 inh-2,hgDAF12 agonist,ssDAF12 agonist,SMARCA2 activ
O=[N+]([O-])c1nn(-c2ccc(Cl)cc2)n(O)c1=NCc1ccccc1,-0.2,-2.1,5.0*,2.6,-0.8,3.0
Cc1sc2nc(CN3CCCC3)nc(NCc3ccncc3)c2c1C,-0.3,-1.1,0.3,-2.3,-1.5,4.0
Nc1c(-c2ccc(Cl)cc2)cnc2c(-c3ccc(F)cc3)cnn12,2.4,4.9,5.0*,13.1*,0.7,6.3
Cc1ccnc(NC(=O)c2ccc3c(c2)C(=O)N(CC(C)C)C3=O)c1,3.7*,0.7,0.3,4.9,-0.6,3.9
O=C(C[n+]1cc(-c2ccc(Cl)cc2)n2c1CCC2)Nc1nc(-c2ccccc2)cs1,0.4,0.0,4.8*,4.6,0.1,-0.8
O=[N+]([O-])c1ccc(Nc2ccc3ccccc3c2)nc1,-0.9,3.4,1.4,11.1*,-0.9,6.0
C=CCn1c(SCC(=O)Nc2ccc(F)cc2F)nc2c([nH]c3ccccc32)c1=O,-1.0,2.9,0.1,1.4,1.9*,-1.6
COC(=O)c1cccc(NC(=O)CSc2nnc(COc3ccc(C#N)cc3)n2-c2ccccc2)c1,-0.8,-1.5,5.1*,0.0,-1.2,-3.0
COC(=O)[C@@]12C[C@@H](CC(=O)NCCC(C)C)C(=O)N(CCc3ccc(OC)c(OC)c3)C1=CCC(C)(C)C2,4.4*,-2.1,x,0.5,-1.2,-6.0
Cc1cccc(C)c1NC(=S)N/N=C/c1ccccc1C(=O)O,0.4,-1.0,0.3,-1.2,-0.8,-1.3
N#CC1C(C#N)N2CCCN2C1c1ccc(Cl)cc1 (stereo not given),-0.5,5.8*,-1.3,1.6,0.1,-3.3
CC(C)(C)c1ccc(C(=O)NCCN2CCCC2)cc1,0.4,0.7,1.3,2.2,1.1*,1.2
O=C(C[n+]1cc(-c2ccc(F)cc2)n2c1CCC2)Nc1nc(-c2ccccc2)cs1,0.3,4.6,1.1,2.8,-0.5,-1.2
CC1=C(C(=O)NCCCOC(C)C)C2(CCC(C)CC2)OC1=O (stereo not given),-0.5,1.0,2.3,-0.9,1.0*,-3.8
Cc1cccc(NC(=O)Cn2nnc3ccccc32)c1,2.7,3.0,4.7*,9.4,-0.4,4.5
O=C(Nc1ccc(F)cc1F)C1(c2cccs2)CCOCC1,-0.7,-0.9,4.5*,0.1,0.0,-3.5
Cc1cc(C)cc(Nc2ncc3c(n2)CC(c2ccco2)CC3=O)c1 (stereo not given),-0.9,-2.5,-0.1,-0.7,-1.6,-1.4
CCNC(=O)C1CCCN(C(=O)c2ccc3c(c2)CCO3)CC1 (stereo not given),1.3,-1.3,x,1.2,-1.6,-1.6
COC(=O)N(C)c1nc2ccccc2s1,0.2,-0.5,2.3,5.2,-1.4,3.4
Cc1ccccc1Nc1nc(N)nc(COC(=O)c2ccco2)n1,2.4,3.5,2.8,11.8*,0.5,2.0
O=C(O)Cn1ccc2ccccc21,-0.3,5.7*,0.1,1.2,0.9,6.2
CNc1ccc(-c2cccc(C(C)=O)c2)cn1,-0.1,0.6,x,4.7,-0.9,0.9
COc1ccc(N(C(C)C(=O)N/N=C/c2cc(Br)c(C)o2)S(C)(=O)=O)cc1 (stereo not given),0.1,-0.5,-0.9,3.0,-1.0,-3.3
CC(C)n1nnnc1C1c2ccccc2C(=O)N1Cc1ccc(F)cc1 (stereo not given),-0.9,-0.3,x,-3.7,-0.1,-4.0
CC(C(=O)Nc1ccc(Cl)cc1)c1ncc(C(F)(F)F)cc1Cl (stereo not given),-0.4,-1.4,1.6,0.3,-1.1,4.2
SMILES,DAX1 inh-1,hcDAF-12 act,DAX1 inh-2,hgDAF12 agonist,ssDAF12 agonist,SMARCA2 activ
O=C(Nc1cccc(F)c1)Nc1cnccn1,0.2,0.7,0.4,-0.7,-0.9,2.9
COc1cccc(CN(C)C(=O)Cc2c[nH]c3ccccc23)c1OC,-0.5,-0.8,0.5,-0.7,-0.1,1.9
O=C(CSc1nccn1Cc1ccc(F)cc1)Nc1ccc(F)cc1F,-1.7,-0.9,-0.2,-0.8,-1.1,-1.2
CCCCOC(=O)/C=C\C(=O)OCCCC,0.6,-1.3,6.9*,-1.1,-1.1,1.0
COC(=O)CCC(=O)OC1(C)C(=O)C=C2C=C(C3CC3)N(CCc3c[nH]c4ccccc34)C=C2C1=O (stereo not given),-0.1,6.3*,0.3,1.0,-0.3,0.9
O=c1c2ccccc2nc(SCc2cccc(F)c2)n1-c1cccc(S(=O)(=O)N2CCCC2)c1,-1.4,-1.6,-1.6,-0.8,-1.5,-3.6

# Screening results: PubChem, The Scripps Research Institute Molecular Screening Center
